Laboratory results as given in PubChem BioAssay (NCATS).
Where “and” joins values, the source holds several entries; their conditions need not be identical. Identical values can stand only once. Inconclusive results are not listed. Calls of active or inactive are those of the source. Unless noted, calls come from the whole dose curve; as a rule, active = well fitted curve in the direction sought with a large enough effect; inconclusive = small, poorly fitted or top-dose-only effect, or another doubt; inactive = no such curve, though single readings can be large; an effect the other way counts as inactive or inconclusive.

Legend:
[1] = Cellular Toxicity (caspase-3) BJ (AID 658);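 note: cells exposed to compound for 16 hours; 0% = DMSO basal and 100% = 10 µM staurosporine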
In short: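 Plated BJ cells (1000/well) rested 5 hr, received compound for 16 hr at 37 °C, then Caspase-Glo 3/7 reagent for 1 hr at room temperature before luminescence reading.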

[2] = Cellular Toxicity (caspase-3) Mesangial (AID 660);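 note: combined caspase 3 and 7 activity read by Caspase-Glo luminescence; cells exposed to compound for 16 h before the caspase read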
In short: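 Caspase 3/7 activation measured by Caspase-Glo 3/7 luminescence (20 min, room temperature) following 16 h exposure of mesangial cells (1000/well); AC50 from Hill-equation fit, normalized to DMSO and 100 uM tamoxifen.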

[3] = Cellular Toxicity (caspase-3) H-4-II-E (AID 663); settings: Potency: caspase-3 activation;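 note: cells exposed to compound for 16 hr before readout; 0% = DMSO basal and 100% = 100 µM tamoxifen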
In short: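 Caspase 3/7 activation measured in H-4-II-E cells in complete culture medium after 16 hr treatment at 37 °C, using luciferase-coupled substrate readout; AC50 values come from Hill-equation fits of normalized concentration-response data.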

[4] = Cell Viability - LYMP1-002 - Assay at 16 hr (AID 948);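 note: 0% = DMSO alone and full effect = 92 µM tetraoctylammonium bromide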
In short: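 ATP luminescence (CellTiter-Glo) was measured after 16 hr compound exposure at 37 C of 2500 lymphoblastoid LYMP1-002 cells per well. Concentration-response curves were fitted with the Hill equation to give AC50.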

[5] = MultiTox-Fluor Cytotoxicity Assay - LYMP1-003 - Dead Cells (AID 961);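 note: 0% = DMSO and 100% = tetraoctylammonium bromide; nearly all actives have a fitted effect of over 70% in size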
In short: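 Acute toxicity is scored as increased dead-cell protease activity in human lymphoblastoid LYMP1-003 cells after 16 h compound exposure in complete culture medium. Activity is normalized to DMSO basal and 15 uM tetraoctylammonium bromide as full response.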

[6] = Cell Viability - LYMP2-003 (AID 965);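 note: cells exposed to compounds for 24 h before reading; 0% = DMSO only and full effect = 92 µM tetraoctylammonium bromide; nearly all actives have a fitted effect of over 50% in size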
In short: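 CellTiter-Glo luminescence quantified ATP loss after 24 h compound treatment of LYMP2-003 lymphoblastoid cells at 37 C. Titration series were fitted with the standard Hill equation to give AC50.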

[7] = Cell Viability - LYMP2-011 (AID 969);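 note: 0% = DMSO only and full inhibition = 92 µM tetraoctylammonium bromide; nearly all actives have a fitted effect of over 60% in size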
In short: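 Cytotoxicity qHTS with ATP content as read-out: lymphoblastoid cells (2500/well) exposed to compound for 24 h at 37 C, then luciferase luminescence measured. Concentration-response data fitted with the standard Hill equation to give AC50.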

[8] = Cell Viability - LYMP2-026 (AID 989); note: % is set by controls: 0 for no effect and ±100 for the full control effect; nearly all actives have a fitted effect of over 50% in size
In short: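 Cytotoxicity read as ATP-dependent luminescence (CellTiter-Glo, 30 min room temperature) after 24 h compound treatment at 37 C. LYMP2-026 lymphoblastoid line seeded at 2500 cells/well; AC50 derived by standard Hill equation.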

[9] = qHTS assay for small molecule disruptors of the mitochondrial membrane potential - 1 hr assay (AID 651754; calls by dose curve; note: nearly all actives have a fitted effect of over 35% in size; note: potency is the fitted concentration of half-maximal effect)
In short: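 Mitochondrial potential in living HepG2 cells after 1 hr compound treatment at 37C was read with Mito-MPS dye added for a further 30 min. Red aggregate and green monomer fluorescence were measured; loss of potential leaves dye as cytoplasmic monomers.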

[10] = qHTS assay for small molecule disruptors of the mitochondrial membrane potential - 5 hr assay (AID 651755; calls by dose curve; note: % is set by controls: 0 for no effect and ±100 for the full control effect; nearly all actives have a fitted effect of over 40% in size)
In short: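 Seed HepG2 overnight, add compound, incubate 5 hr at 37C and 5% CO2, stain 30 min with Mito-MPS, then measure monomer (490/535 nm) and aggregate (540/590 nm) fluorescence.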

[11] = target: Peroxisome proliferator-activated receptor alpha (Homo sapiens) (UniProt Q07869); test: qHTS assay for small molecule agonists of the peroxisome proliferator-activated receptor alpha (PPARalpha) signaling pathway (AID 651778); settings: PathHunter PPARalpha complementation, chemiluminescence, 6 h; active compounds read high; note: % of control where 0% means no effect
Chain of Peroxisome proliferator-activated receptor alpha (Homo sapiens) (Q07869 whole entry, looked up): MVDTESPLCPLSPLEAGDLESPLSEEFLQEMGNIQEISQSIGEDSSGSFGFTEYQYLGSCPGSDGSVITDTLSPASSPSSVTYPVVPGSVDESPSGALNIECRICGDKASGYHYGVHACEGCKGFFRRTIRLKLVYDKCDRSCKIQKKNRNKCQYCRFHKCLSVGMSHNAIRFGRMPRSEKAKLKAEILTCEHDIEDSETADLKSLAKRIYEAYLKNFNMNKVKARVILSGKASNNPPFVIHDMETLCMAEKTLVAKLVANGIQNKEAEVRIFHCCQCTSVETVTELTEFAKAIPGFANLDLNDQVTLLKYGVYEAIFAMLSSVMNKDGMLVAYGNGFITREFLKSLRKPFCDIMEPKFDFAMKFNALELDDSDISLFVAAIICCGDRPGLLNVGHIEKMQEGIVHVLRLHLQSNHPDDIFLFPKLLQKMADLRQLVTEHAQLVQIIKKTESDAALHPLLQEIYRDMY
In short: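 Cells plated at 2,000/well and held overnight at 37 C, 5% CO2, then compound added by pin tool for 6 hr; after PathHunter detection reagent and 60 min at room temperature, chemiluminescence from enzyme complementation was read.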

[12] = target: Nuclear receptor ROR-gamma (Homo sapiens) (UniProt P51449); test: qHTS assay for small molecule antagonists of the retinoid-related orphan receptor gamma (ROR-gamma) signaling pathway (AID 651802);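 note: CHO cells with doxycycline-induced ROR-gamma expression; luciferase reporter luminescence driven by ROR response element; series mostly up to about 92 µM; % is set by controls: 0 for no effect and ±100 for the full control effect; nearly all actives have a fitted effect of over 60% in size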
Chain of Nuclear receptor ROR-gamma (Homo sapiens) (P51449 whole entry, looked up): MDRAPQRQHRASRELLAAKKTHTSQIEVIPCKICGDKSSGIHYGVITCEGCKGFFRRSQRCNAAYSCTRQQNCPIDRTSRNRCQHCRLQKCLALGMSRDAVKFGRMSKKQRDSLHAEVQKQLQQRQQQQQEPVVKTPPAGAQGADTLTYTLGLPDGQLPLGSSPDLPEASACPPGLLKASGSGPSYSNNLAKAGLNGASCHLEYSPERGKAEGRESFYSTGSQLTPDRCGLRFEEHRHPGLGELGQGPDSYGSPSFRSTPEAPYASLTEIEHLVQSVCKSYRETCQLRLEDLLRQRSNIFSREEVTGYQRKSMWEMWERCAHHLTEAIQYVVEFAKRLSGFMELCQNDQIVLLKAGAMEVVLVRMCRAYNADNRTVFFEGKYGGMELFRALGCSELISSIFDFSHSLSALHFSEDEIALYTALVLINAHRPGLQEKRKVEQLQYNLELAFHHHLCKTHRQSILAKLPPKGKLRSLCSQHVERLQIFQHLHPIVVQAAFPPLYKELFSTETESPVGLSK
In short: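 Luminescence (One-Glo, 30 min RT) measured 16 h after compound addition and doxycycline induction at 37C. Reporter: RORE-luciferase under TET-inducible ROR-gamma in CHO cells.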

[13] = target: Nuclear receptor subfamily 1 group I member 2 (Rattus norvegicus) (UniProt Q9R1A7); test: qHTS assay for small molecule activators of the rat pregnane X receptor (rPXR) signaling pathway (AID 651751; call rule not given here; note: 0% is about no effect); settings: rPXR reporter cells, luciferase (One-Glo), 24 h
Chain of Nuclear receptor subfamily 1 group I member 2 (Rattus norvegicus) (Q9R1A7 whole entry, looked up): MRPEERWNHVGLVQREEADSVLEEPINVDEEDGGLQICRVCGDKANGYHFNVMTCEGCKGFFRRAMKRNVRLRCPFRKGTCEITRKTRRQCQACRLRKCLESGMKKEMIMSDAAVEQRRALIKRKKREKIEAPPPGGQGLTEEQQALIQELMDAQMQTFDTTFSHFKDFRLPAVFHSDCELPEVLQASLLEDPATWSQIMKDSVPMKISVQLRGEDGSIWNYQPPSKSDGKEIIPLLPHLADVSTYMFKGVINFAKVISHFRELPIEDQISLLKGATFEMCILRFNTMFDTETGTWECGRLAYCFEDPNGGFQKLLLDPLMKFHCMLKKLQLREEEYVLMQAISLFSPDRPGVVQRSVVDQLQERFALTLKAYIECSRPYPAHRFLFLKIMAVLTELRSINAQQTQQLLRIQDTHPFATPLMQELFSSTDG

[14] = qHTS assay for small molecule activators of the human pregnane X receptor (PXR) signaling pathway (AID 720659; call rule not given here; note: 0% is about no effect)
[15] = Cell Viability - MRC5 (AID 434; calls by dose curve;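 note: potency is the fitted concentration of half-maximal effect; cells exposed to compound for 40 hours at 37 °C; potency reflects cytotoxicity seen as loss of intracellular ATP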); settings: MRC5 lung fibroblast viability, qHTS
In short: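 Decrease in intracellular ATP, quantified by luciferase light output, reflects compound toxicity toward MRC5 cells exposed for 40 hr in complete culture medium. Concentration-response curves, scaled between DMSO and 100 uM tamoxifen, gave AC50 values.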

[16] = Cellular Toxicity (caspase-3) HUV-EC-C (AID 656);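 note: 0% = DMSO basal and 100% = 100 µM tamoxifen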
In short: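 Luminescent Caspase-Glo 3/7 readout after 16 h, 37 °C compound exposure of HUV-EC-C endothelial cells, 1000 per well, complete medium. AC50 derived by Hill fitting, with DMSO as baseline and 100 uM tamoxifen as full activation.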

[17] = target: Cytochrome P450 3A4 (Homo sapiens) (UniProt P08684); test: qHTS Assay for Inhibitors and Substrates of Cytochrome P450 3A4 (AID 884); note: nearly all actives have a fitted effect of over 50% in size; note: potency is the fitted concentration of half-maximal effect
Chain of Cytochrome P450 3A4 (Homo sapiens) (P08684 whole entry, looked up): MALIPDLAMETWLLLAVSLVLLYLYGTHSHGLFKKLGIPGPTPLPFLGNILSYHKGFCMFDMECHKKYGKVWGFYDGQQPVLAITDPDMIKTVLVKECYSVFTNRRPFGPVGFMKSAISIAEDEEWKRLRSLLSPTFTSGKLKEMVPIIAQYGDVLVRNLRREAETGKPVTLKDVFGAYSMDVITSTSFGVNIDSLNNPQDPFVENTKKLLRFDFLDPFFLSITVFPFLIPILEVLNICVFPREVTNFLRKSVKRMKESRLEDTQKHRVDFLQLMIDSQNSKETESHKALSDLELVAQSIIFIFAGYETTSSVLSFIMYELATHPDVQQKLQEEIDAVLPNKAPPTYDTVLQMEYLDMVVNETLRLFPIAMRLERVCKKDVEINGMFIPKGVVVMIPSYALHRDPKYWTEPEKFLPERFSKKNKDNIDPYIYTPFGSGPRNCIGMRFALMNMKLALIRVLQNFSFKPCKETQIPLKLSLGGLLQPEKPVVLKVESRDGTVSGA
In short: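 Luminescent readout of luciferin produced by CYP3A4 (20 nM) dealkylation of Luciferin-PPXE, 25 uM (its KM). NADPH-driven reaction ran 60 min at RT after 10 min compound preincubation; data scaled to 57 uM ketoconazole as 100% inhibition.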

[18] = Cell Viability - LYMP2-013 (AID 970);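 note: series mostly up to about 92 µM; 0% = DMSO only and full inhibition = tetraoctylammonium bromide control; nearly all actives have a fitted effect of over 55% in size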
In short: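 qHTS cytotoxicity: ATP-dependent luminescence (CellTiter-Glo, 30 min room temperature) read after 24 h compound exposure at 37 C of 2500 LYMP2-013 lymphoblastoid cells per well. Concentration-response fitted with Hill equation to give AC50.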

[19] = Cell Viability - LYMP1-002 - Assay at 24 hr (AID 993); note: % is set by controls: 0 for no effect and ±100 for the full control effect
In short: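 qHTS cytotoxicity at 24 h: CellTiter-Glo ATP luminescence in lymphoblastoid line LYMP1-002 incubated with compound at 37 °C. Concentration-response modeled with the Hill equation for AC50; tetraoctylammonium bromide served as positive control.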

[20] = qHTS assay for environmental chemicals that activate the Aryl hydrocarbon Receptor (AhR) signaling pathway (AID 651777); settings: 1A2-DRE human hepatoma cells, luciferase, 24 h; activation: active compounds read high; note: % of control where 0% means no effect; nearly all actives have a fitted effect of over 15% in size
In short: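 Stable CYP1A2 promoter/DRE-luciferase human hepatoma line treated 24 hr; One-Glo luminescence, 30 min RT.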

Nc1ccc(Cl)c(Cl)c1
inactive: outcome [1] | outcome [2] | Potency [3] | outcome [4] | Potency [5] | Potency [6] | Potency [7] | Potency [8] | Potency [9] | Potency [10] | max response [11] -1.3% | Potency [12] | max response [13] 0.573% | outcome [14]

CCSC(=O)N1CCCCCC1
inactive: Potency [15] > 92 µM | outcome [16] | outcome [1] | Potency [3] | Potency [17] | outcome [4] | Potency [5] | Potency [6] | Potency [7] | Potency [18] | Potency [8] | Potency [19] | Potency [9] | Potency [10] | activation [20] -0.667% and 0.714% | max response [11] 3.66% and -1.17% | Potency [12] | max response [13] -3.47% and 3.01% | outcome [14]

[O-][Cl+]O
inactive: outcome [16] | outcome [1] | Potency [3] | Potency [17] | outcome [4] | Potency [5] | Potency [6] | Potency [7] | Potency [18] | Potency [8] | Potency [9] | Potency [10] | activation [20] 0.878% | max response [11] 0.737% | Potency [12]

CCOP(=S)(OCC)Oc1nc(Cl)c(Cl)cc1Cl
inactive: Potency [15] > 92 µM | outcome [16] | outcome [1] | outcome [2] | Potency [3] | outcome [4] | Potency [5] | Potency [6] | Potency [7] | Potency [18] | Potency [8] | Potency [19] | Potency [10] | activation [20] 12% | max response [11] 0.508% [middle of 4 runs] | max response [13] 6.81% [middle of 4 runs]
active: Potency [17] 5.01 µM

O=P(OCCCl)(OCCCl)OCCCl
inactive: Potency [15] > 92 µM | outcome [16] | outcome [1] | outcome [2] | Potency [3] | Potency [17] | outcome [4] | Potency [7] | Potency [18] | Potency [8] | Potency [19] | Potency [9] | Potency [10] | activation [20] 0.332% | max response [11] -2.47% | Potency [12] | max response [13] 6.23% | outcome [14]

O=C(Cc1ccccc1)OCc1ccccc1
inactive: Potency [15] > 92 µM | outcome [16] | outcome [1] | Potency [3] | Potency [17] | outcome [4] | Potency [5] | Potency [6] | Potency [18] | Potency [8] | Potency [19] | Potency [9] | Potency [10] | max response [11] 0.258% | Potency [12] | max response [13] -0.53% | outcome [14]

CN(C)C(=O)Nc1ccc(Cl)cc1
inactive: Potency [15] > 92 µM | outcome [16] | outcome [2] | Potency [3] | Potency [17] | outcome [4] | Potency [5] | Potency [7] | Potency [19] | Potency [9] | Potency [10] | activation [20] 1.83% and 5.75% | max response [11] -3.6% and -1.79% | Potency [12] | max response [13] 6.29% and 10.4% | outcome [14]

Cc1cccc(N)c1C
inactive: outcome [16] | outcome [2] | Potency [3] | Potency [17] | outcome [4] | Potency [5] | Potency [6] | Potency [7] | Potency [18] | Potency [8] | Potency [19] | Potency [9] | Potency [10] | activation [20] 0.811% | max response [11] -1.4% | Potency [12] | max response [13] -0.698% | outcome [14]

O=C(O)CBr
inactive: outcome [16] | outcome [1] | outcome [2] | Potency [3] | Potency [17] | outcome [4] | Potency [6] | Potency [7] | Potency [18] | Potency [8] | Potency [9] | Potency [10] | activation [20] -0.817% | max response [11] 2.06% | Potency [12] | max response [13] 2.42% | outcome [14]

C=CCCC#N
inactive: Potency [15] > 92 µM | outcome [16] | outcome [1] | outcome [2] | Potency [17] | outcome [4] | Potency [5] | Potency [6] | Potency [7] | Potency [8] | Potency [19] | Potency [9] | Potency [10] | max response [11] -3.78% | Potency [12] | max response [13] -6.54% | outcome [14]

Oc1cc(Cl)cc(Cl)c1
active: Potency [9] 42.2 µM
inactive: outcome [16] | outcome [1] | outcome [2] | Potency [3] | Potency [17] | outcome [4] | Potency [5] | Potency [6] | Potency [7] | Potency [18] | Potency [8] | Potency [19] | activation [20] 1.21% | max response [11] 5.88% | Potency [12] | max response [13] 0.776% | outcome [14]

C=CC#N
inactive: outcome [16] | outcome [1] | outcome [2] | Potency [3] | Potency [17] | outcome [4] | Potency [5] | Potency [6] | Potency [7] | Potency [18] | Potency [8] | Potency [19] | Potency [9] | Potency [10] | activation [20] 2.03% | max response [11] -1.02% | Potency [12] | max response [13] -2.96% | outcome [14]

Clc1cccc(Cl)c1Cl
inactive: Potency [15] > 92 µM | outcome [2] | Potency [3] | Potency [17] | outcome [4] | Potency [5] | Potency [6] | Potency [7] | Potency [18] | Potency [8] | Potency [19] | Potency [9] | Potency [10] | activation [20] -1.51% and 0.659% | max response [11] -3.74% and -0.322% | Potency [12] | max response [13] -2.59% and 0.772% | outcome [14]

CN(C)N=O
inactive: outcome [16] | outcome [1] | outcome [2] | Potency [3] | Potency [17] | outcome [4] | Potency [5] | Potency [18] | Potency [8] | Potency [19] | Potency [9] | Potency [10] | activation [20] 0.336% | max response [11] 0.541% | Potency [12] | max response [13] 2.44% | outcome [14]

CC12CC1(C)C(=O)N(c1cc(Cl)cc(Cl)c1)C2=O (centres undefined)
inactive: outcome [1] | outcome [2] | Potency [3] | Potency [17] | Potency [5] | Potency [6] | Potency [7] | Potency [18] | Potency [8] | Potency [19] | activation [20] -0.0704% and 1.05% | max response [11] -1.35% and -2.97% | Potency [12] | max response [13] 12.6% and 11%

c1ccc(P(c2ccccc2)c2ccccc2)cc1
inactive: Potency [15] > 92 µM | outcome [16] | outcome [1] | outcome [2] | Potency [3] | Potency [17] | outcome [4] | Potency [5] | Potency [6] | Potency [7] | Potency [18] | Potency [8] | Potency [10] | activation [20] 0.491% | max response [11] -4.42% | Potency [12] | max response [13] 2.64%

Oc1cccc(Cl)c1Cl
inactive: outcome [16] | outcome [2] | Potency [3] | Potency [17] | outcome [4] | Potency [5] | Potency [6] | Potency [7] | Potency [18] | Potency [8] | Potency [19] | Potency [9] | Potency [10] | activation [20] 0.0475% | max response [11] -2.6% | Potency [12] | max response [13] -2.09% | outcome [14]
